Assay results: PubChem BioAssay AID1159580 (chemical genetic matrix, 2015)
Values joined by “and” are separate entries in the source; they are usually repeats but may differ in a detail not shown here. Identical values can stand only once. Hit rate of the full screen: of about 5,500 compounds, about 2,000 (36%) were called active. Roughly 18% stayed inconclusive and do not appear here. Cut-off read from the data, not from the text of the source: active = normalized growth mostly below about 0.91 (no sharp cut-off); inconclusive = no clear call, values can overlap the other calls; inactive = mostly above about 0.92. Some of the results follow.

Assay: chemical genetic growth profiling, strain panel (AID 1159580);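 note: tested at 20 µM; growth read once vehicle control cultures reached saturation at 30 °C; 1 = growth at the plate median or of vehicle wells; lower values mean less growth of the strain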
Details: S. cerevisiae deletion strains, growth OD

Measured: normalized growth

CCCC(C)(COC(N)=O)COC(=O)NC(C)C (stereo unspecified)
inactive: locus YAL021C, strain ccr4, stronger effect = lower value 1 | locus YAL026C, strain drs2, stronger effect = lower value 0.99 | locus YAL030W, strain snc1, stronger effect = lower value 0.98 | locus YAL040C, strain CLN3, stronger effect = lower value 0.989 | locus YBL061C, strain skt5, stronger effect = lower value 1 | locus YBR009C, strain hhf1, stronger effect = lower value 0.983 | locus YBR021W, strain FUR4, stronger effect = lower value 0.991 | locus YBR023C, strain chs3, stronger effect = lower value 1.01 | locus YBR171W, strain sec66, stronger effect = lower value 1 | locus YBR229C, strain ROT2, stronger effect = lower value 0.954 | locus YBR231C, strain swc5, stronger effect = lower value 1.01 | locus YBR279W, strain paf1, stronger effect = lower value 1 | locus YCL011C, strain gbp2, stronger effect = lower value 0.996 | locus YCL016C, strain dcc1, stronger effect = lower value 0.985 | locus YCL029C, strain bik1, stronger effect = lower value 0.977 | locus YCL061C, strain MRC1, stronger effect = lower value 1 | locus YCL069W, strain vba3, stronger effect = lower value 0.992 | locus YCR088W, strain abp1, stronger effect = lower value 0.998 | locus YDL005C, strain med2, stronger effect = lower value 1 | locus YDL035C, strain GPR1, stronger effect = lower value 0.951 | locus YDL040C, strain nat1, stronger effect = lower value 1 | locus YDL074C, strain BRE1, stronger effect = lower value 0.974 | locus YDL101C, strain DUN1, stronger effect = lower value 0.982 | locus YDL134C, strain PPH21, stronger effect = lower value 0.965 | locus YDL185W, strain tfp1, stronger effect = lower value 0.945 | locus YDL192W, strain arf1, stronger effect = lower value 0.965 | locus YDR001C, strain nth1, stronger effect = lower value 0.974 | locus YDR069C, strain doa4, stronger effect = lower value 1.01 | locus YDR101C, strain arx1, stronger effect = lower value 0.983 | locus YDR137W, strain rgp1, stronger effect = lower value 0.966 | locus YDR150W, strain NUM1, stronger effect = lower value 0.983 | locus YDR159W, strain sac3, stronger effect = lower value 0.986 | locus YDR162C, strain NBP2, stronger effect = lower value 0.94 | locus YDR195W, strain ref2 1 | locus YDR297W, strain sur2, stronger effect = lower value 0.991 | locus YDR318W, strain mcm21, stronger effect = lower value 0.979 | locus YDR334W, strain swr1, stronger effect = lower value 0.979 | locus YDR335W, strain msn5, stronger effect = lower value 0.989 | locus YDR363W, strain ESC2, stronger effect = lower value 0.976 | locus YDR388W, stronger effect = lower value 0.979 | locus YDR392W, strain spt3, stronger effect = lower value 0.952 | locus YDR502C, strain sam2, stronger effect = lower value 0.984 | locus YEL003W, strain gim4, stronger effect = lower value 0.986 | locus YEL037C, strain rad23, stronger effect = lower value 0.993 | locus YEL061C, strain CIN8 (second series), stronger effect = lower value 0.975 | locus YEL061C, strain CIN8, stronger effect = lower value 0.982 | locus YER002W, strain NOP16, stronger effect = lower value 0.995 | locus YER015W, strain faa2, stronger effect = lower value 1.01 | locus YER016W, strain bim1, stronger effect = lower value 0.986 | locus YER110C, stronger effect = lower value 0.964 | locus YER111C, strain swi4, stronger effect = lower value 0.973 | locus YER155C, strain BEM2 (second series), stronger effect = lower value 1.04 | locus YER155C, strain BEM2, stronger effect = lower value 0.99 | locus YER167W, strain BCK2, stronger effect = lower value 0.989 | locus YFR010W, strain ubp6, stronger effect = lower value 0.985 | locus YGL078C, strain dbp3, stronger effect = lower value 0.981 | locus YGL086W, strain mad1, stronger effect = lower value 0.98 | locus YGL167C, strain pmr1, stronger effect = lower value 0.991 | locus YGL173C, strain kem1, stronger effect = lower value 0.993 | locus YGL227W, strain vid30, stronger effect = lower value 0.987 | locus YGL240W, strain doc1, stronger effect = lower value 1.02 | locus YGL248W, strain PDE1, stronger effect = lower value 0.991 | locus YGL253W, strain hxk2, stronger effect = lower value 0.978 | locus YGR078C, strain PAC10, stronger effect = lower value 0.988 | locus YGR135W, strain pre9, stronger effect = lower value 1 | locus YGR229C, strain SMI1, stronger effect = lower value 0.971 | locus YGR252W, strain gcn5, stronger effect = lower value 0.989 | locus YHR013C, strain ard1, stronger effect = lower value 0.967 | locus YHR027C, strain rpn1, stronger effect = lower value 1.01 | locus YHR030C, strain SLT2, stronger effect = lower value 0.992 and 0.979 | locus YHR079C, strain IRE1 (second series), stronger effect = lower value 0.989 | locus YHR079C, strain IRE1, stronger effect = lower value 0.974 | locus YHR094C, strain hxt1, stronger effect = lower value 0.969 | locus YHR129C, strain ARP1, stronger effect = lower value 0.988 | locus YHR142W, strain chs7, stronger effect = lower value 0.982 | locus YHR200W, strain rpn10, stronger effect = lower value 0.967 | locus YIL066C, strain RNR3, stronger effect = lower value 0.975 | locus YIL073C, strain SPO22, stronger effect = lower value 0.981 | locus YIL125W, strain kgd1, stronger effect = lower value 0.969 | locus YIR030C, strain dcg1, stronger effect = lower value 0.978 | locus YJL092W, strain hpr5, stronger effect = lower value 0.988 | locus YJL095W, strain BCK1 (second series), stronger effect = lower value 0.998 | locus YJL095W, strain BCK1, stronger effect = lower value 1.02 and 0.977 | locus YJL115W, strain asf1, stronger effect = lower value 0.962 | locus YJL129C, strain trk1, stronger effect = lower value 0.983 | locus YJL134W, strain LCB3, stronger effect = lower value 0.976 | locus YJL154C, strain vps35, stronger effect = lower value 0.992 | locus YJL164C, strain tpk1, stronger effect = lower value 0.966 | locus YJL166W, strain qcr8, stronger effect = lower value 1.01 | locus YJL168C, strain set2, stronger effect = lower value 0.981 | locus YJL187C, strain SWE1 (second series), stronger effect = lower value 0.987 | locus YJR043C, strain POL32, stronger effect = lower value 0.965 | locus YJR066W, strain TOR1, stronger effect = lower value 0.965 | locus YJR075W, strain HOC1, stronger effect = lower value 0.997 | locus YKL009W, strain mrt4, stronger effect = lower value 1.03 | locus YKL068W, stronger effect = lower value 0.971 | locus YKL085W, strain MDH1 (second series), stronger effect = lower value 0.982 | locus YKL085W, strain MDH1, stronger effect = lower value 0.982 | locus YKL160W, strain elf1, stronger effect = lower value 1 | locus YKR001C, strain vps1, stronger effect = lower value 0.97 | locus YKR026C, strain gcn3, stronger effect = lower value 0.989 | locus YKR091W, strain srl3, stronger effect = lower value 0.97 | locus YLL001W, strain dnm1, stronger effect = lower value 1.02 | locus YLL026W, stronger effect = lower value 1 | locus YLL041C, strain sdh2, stronger effect = lower value 1.01 | locus YLR027C, strain aat2, stronger effect = lower value 0.993 | locus YLR039C, strain RIC1, stronger effect = lower value 0.974 | locus YLR058C, strain SHM2, stronger effect = lower value 0.978 | locus YLR102C, strain apc9, stronger effect = lower value 0.982 | locus YLR113W, strain HOG1, stronger effect = lower value 0.978 | locus YLR221C, strain rsa3, stronger effect = lower value 1.01 | locus YLR258W, strain gsy2, stronger effect = lower value 0.986 | locus YLR262C, strain YPT6 (second series), stronger effect = lower value 0.991 | locus YLR262C, strain YPT6, stronger effect = lower value 0.911 | locus YLR268W, strain sec22, stronger effect = lower value 0.969 | locus YLR320W, strain mms22, stronger effect = lower value 0.985 | locus YLR330W, strain CHS5, stronger effect = lower value 0.985 | locus YLR342W, strain FKS1 (second series), stronger effect = lower value 0.995 | locus YLR342W, strain FKS1, stronger effect = lower value 1.02 | locus YLR357W, strain rsc2, stronger effect = lower value 0.949 | locus YLR370C, strain arc18, stronger effect = lower value 1.01 | locus YLR371W, strain rom2, stronger effect = lower value 0.959 | locus YLR384C, strain iki3, stronger effect = lower value 1 | locus YLR418C, strain cdc73, stronger effect = lower value 1.01 | locus YML016C, strain PPZ1, stronger effect = lower value 0.986 | locus YML032C, strain rad52, stronger effect = lower value 0.97 | locus YML120C, strain ndi1, stronger effect = lower value 1 | locus YML124C, strain tub3, stronger effect = lower value 0.986 | locus YMR058W, strain fet3, stronger effect = lower value 0.973 | locus YMR078C, strain ctf18, stronger effect = lower value 0.964 | locus YMR125W, strain sto1, stronger effect = lower value 0.975 | locus YMR129W, stronger effect = lower value 0.985 | locus YMR205C, strain PFK2, stronger effect = lower value 1 | locus YMR223W, strain ubp8, stronger effect = lower value 1 | locus YMR231W, strain pep5, stronger effect = lower value 0.999 | locus YMR263W, strain SAP30, stronger effect = lower value 0.99 | locus YMR307W, strain GAS1, stronger effect = lower value 0.942 | locus YNL067W, strain RPL9B, stronger effect = lower value 0.992 | locus YNL071W, strain lat1, stronger effect = lower value 1 | locus YNL128W, strain TEP1, stronger effect = lower value 0.97 | locus YNL153C, strain GIM3, stronger effect = lower value 0.995 | locus YNL175C, strain NOP13, stronger effect = lower value 0.988 | locus YNL183C, strain NPR1, stronger effect = lower value 0.925 | locus YNL197C, strain WHI3, stronger effect = lower value 0.95 | locus YNL209W, strain ssb2, stronger effect = lower value 0.983 | locus YNL224C, strain SQS1, stronger effect = lower value 0.996 | locus YNL233W, strain BNI4, stronger effect = lower value 1 | locus YNL248C, strain rpa49, stronger effect = lower value 0.921 | locus YNL250W, strain rad50, stronger effect = lower value 0.961 | locus YNL271C, strain bni1, stronger effect = lower value 0.979 | locus YNL298W, strain CLA4, stronger effect = lower value 0.972 | locus YNL307C, strain MCK1, stronger effect = lower value 0.979 | locus YNL322C, strain KRE1 (second series), stronger effect = lower value 1.01 | locus YNL322C, strain KRE1, stronger effect = lower value 0.995 | locus YNR049C, strain mso1, stronger effect = lower value 0.986 | locus YNR052C, strain pop2, stronger effect = lower value 0.974 | locus YOL012C, strain htz1 1.03 | locus YOL147C, strain pex11, stronger effect = lower value 0.991 | locus YOR001W, strain rrp6, stronger effect = lower value 1.02 | locus YOR061W, strain CKA2, stronger effect = lower value 0.962 | locus YOR069W, strain VPS5, stronger effect = lower value 0.984 | locus YOR070C, strain gyp1, stronger effect = lower value 0.992 | locus YOR080W, strain dia2, stronger effect = lower value 1.01 | locus YOR083W, strain WHI5 (second series), stronger effect = lower value 0.975 | locus YOR083W, strain WHI5, stronger effect = lower value 1.03 | locus YOR106W, strain vam3, stronger effect = lower value 1.02 | locus YOR136W, strain idh2, stronger effect = lower value 0.973 | locus YOR144C, strain elg1, stronger effect = lower value 0.984 | locus YOR184W, strain ser1, stronger effect = lower value 0.965 | locus YOR231W, strain MKK1, stronger effect = lower value 0.981 | locus YOR265W, strain rbl2, stronger effect = lower value 1 | locus YOR270C, strain vph1, stronger effect = lower value 0.968 | locus YOR290C, strain snf2, stronger effect = lower value 0.982 | locus YOR316C, strain cot1, stronger effect = lower value 0.948 | locus YPL051W, strain arl3, stronger effect = lower value 1.02 | locus YPL055C, strain LGE1, stronger effect = lower value 0.988 | locus YPL078C, strain atp4, stronger effect = lower value 1.01 | locus YPL106C, strain sse1, stronger effect = lower value 0.984 | locus YPL240C, strain hsp82, stronger effect = lower value 1 | locus YPL241C, strain CIN2, stronger effect = lower value 0.999 | locus YPL256C, strain CLN2, stronger effect = lower value 0.965 | locus YPR119W, strain clb2, stronger effect = lower value 0.977 | locus YPR141C, strain kar3, stronger effect = lower value 0.956 | locus YPR163C, strain tif3, stronger effect = lower value 0.975 | locus YPR167C, strain met16, stronger effect = lower value 0.985 | strain wtn01, stronger effect = lower value 0.996
